A selection: hits, their analogues and other compounds. The true share with any hit is near 7.4%.
FLuc counter = qHTS profiling assay for firefly luciferase inhibitor/activator using purifed enzyme and Km concentrations of substrates (counterscreen for miR-21 project); 6.9% of 360,000 active; purified FLuc, Km substrates, luminescence inhibition; Luciferin 4-monooxygenase (Photinus pyralis), P08659; Potency, µM (top dose mostly 57.5 µM), hits mostly inhibitors; also: nearly all actives have a fitted effect of over 55% in size
Target sequence (P08659 whole entry, looked up): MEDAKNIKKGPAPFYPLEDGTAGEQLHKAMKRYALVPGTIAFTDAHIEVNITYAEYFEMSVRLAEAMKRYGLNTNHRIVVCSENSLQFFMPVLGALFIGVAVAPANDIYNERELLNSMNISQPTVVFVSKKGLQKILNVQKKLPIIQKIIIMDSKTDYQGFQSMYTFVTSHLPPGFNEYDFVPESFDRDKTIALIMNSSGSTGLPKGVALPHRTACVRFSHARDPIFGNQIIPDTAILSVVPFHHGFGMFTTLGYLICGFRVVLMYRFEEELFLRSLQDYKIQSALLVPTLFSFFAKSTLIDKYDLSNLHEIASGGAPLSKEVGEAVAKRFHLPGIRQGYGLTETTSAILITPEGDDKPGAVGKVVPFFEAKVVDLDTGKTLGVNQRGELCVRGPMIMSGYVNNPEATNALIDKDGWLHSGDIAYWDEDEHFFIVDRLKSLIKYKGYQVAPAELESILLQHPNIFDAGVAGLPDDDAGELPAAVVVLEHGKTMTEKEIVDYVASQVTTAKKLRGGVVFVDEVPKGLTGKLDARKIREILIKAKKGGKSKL
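Purified P. pyralis luciferase (10nM final) with 10uM D-luciferin and 10uM ATP (Km levels) in 50mM Tris acetate pH 7.5, 10mM Mg acetate, 0.01% Tween-20, 0.05% BSA; qHTS 6-point titration, ~60 µM downward; luminescence read.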
NPC1 promoter act = qHTS Assay for NPC1 Promoter Activators. Huh7 NPC1 promoter luciferase reporter, 24 h. 2.4% of 320,000 active. Potency, µM (highest dose often 9.22 µM), most hits filed as activators. AID 485313, 2010; also: nearly all actives have a fitted effect of over 60% in size
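Huh7 reporter cells (NPC1 promoter driving luciferase) are dosed with compound for 24 h at 37 °C, 5% CO2; luciferase detection reagent is then added and luminescence measured after 10 min at ambient temperature.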
Rab9 promoter act = qHTS Assay for Rab9 Promoter Activators | AID 485297, 2010 | Potency, µM (highest dose often 9.22 µM), hits mostly activators | Huh7 Rab9 promoter-luciferase reporter, luminescence, 24 h | 2.8% of 320,000 active; also: nearly all actives have a fitted effect of over 60% in size
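Huh7 cells stably carrying Rab9 promoter–luciferase reporter, plated 1500 cells/well, compound added after 2 h and incubated 24 h at 37 °C; luciferase luminescence then read after 10 min with detection reagent.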
ELG1 genotox = qHTS screen for small molecules that induce genotoxicity in human embryonic kidney (HEK293T) cells expressing luciferase-tagged ELG1 | HEK293T ELG1-luciferase reporter, luminescence, 16 h | Potency, µM (highest dose often 46 µM), actives largely listed as activators | 1.3% of 330,000 active | AID 504466, 2011; also: nearly all actives have a fitted effect of over 60% in size
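After overnight (16 hr) compound treatment at 37 °C, ELG1-luciferase HEK293T cells were lysed with ONE-Glo; luminescence quantified 30 min later at room temperature.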
SMN2 splice up = qHTS Assay for Enhancers of SMN2 Splice Variant Expression | HEK293 SMN2-luciferase splicing reporter, luminescence, 30-36 h | Potency, µM (top dose mostly 46.1 µM), most hits filed as activators | 2.8% of 210,000 active | AID 1458, 2008; also: nearly all actives have a fitted effect of over 55% in size
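qHTS luciferase splicing reporter: luminescence rises when SMN2 exon 7 is included in transfected HEK293 cells. Compound exposure lasted 30-36 h at 37C, with 4.5 mM final sodium butyrate as control, followed by a ONE-Glo read.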
Hits are given with their value; [ ] = dose if it differs, or a comment. Calls follow the shape of the dose curve; as a rule, active = well fitted curve in the direction sought with a large enough effect; inconclusive = small, poorly fitted or top-dose-only effect, or another doubt; inactive = no such curve, though single readings can be large; an effect the other way counts as inactive or inconclusive.

For COC(=O)c1ccc(OC(=O)c2ccco2)cc1 the results were FLuc counter inconclusive, NPC1 promoter act inactive, Rab9 promoter act inactive, ELG1 genotox inactive and SMN2 splice up inactive.
Screening C/C(=N\NC(=O)COc1ccc(C(C)(C)C)cc1)c1ccc2c(c1)OCCO2 returned FLuc counter 19µM, NPC1 promoter act inactive, Rab9 promoter act inactive, ELG1 genotox inactive and SMN2 splice up inactive.
`COC(c1ccccc1)c1nnc(CCC(=O)N(C)Cc2cccc(-n3cccn3)c2)o1` (stereo not given) gave FLuc counter 15µM, NPC1 promoter act inactive, Rab9 promoter act inconclusive and ELG1 genotox inconclusive.
For CCc1c(C)nc2nncn2c1Nc1cccc(C)c1 the results were FLuc counter inactive and SMN2 splice up inactive.
For O=C(O)/C=C\c1ccc(O)c(O)c1 the results were SMN2 splice up inactive.
Screening O=C(NC(Cc1ccccc1)c1nc2ccccc2[nH]1)c1ccc(Cl)c([N+](=O)[O-])c1 (stereo not given) returned FLuc counter inactive, NPC1 promoter act inactive, Rab9 promoter act inactive and ELG1 genotox inactive.
For Cc1cc(C)c(NC(=O)c2cc(S(=O)(=O)N3CCC4(CC3)OCCO4)ccc2F)c(C)c1 the results were FLuc counter inactive.
`O=C(c1cc2cc(Cl)ccc2o1)N1CCCCCC1` gave FLuc counter inactive, NPC1 promoter act inconclusive, Rab9 promoter act 3.98µM and ELG1 genotox inactive.
CCOC(=O)c1c(C)oc2ncnc(NCCCN3CCN(c4cc(C)ccc4C)CC3)c12 was read as FLuc counter inactive.
For CCOc1ccc2nc(SCC(=O)N(C)C)[nH]c2c1 the results were FLuc counter 19µM, NPC1 promoter act 3.98µM, Rab9 promoter act 3.55µM, ELG1 genotox 16.4µM and SMN2 splice up inactive.
`CCc1cc2cc(C(=O)N3CCN(c4ccccc4)CC3)sc2s1` gave FLuc counter inactive, NPC1 promoter act inactive, Rab9 promoter act inactive, ELG1 genotox inactive and SMN2 splice up inactive.
Screening O=C(COc1ccc2ccccc2c1)NNC(=O)Cc1cccc2ccccc12 returned FLuc counter inactive, NPC1 promoter act inactive, Rab9 promoter act inactive, ELG1 genotox inactive and SMN2 splice up inactive.
`CCOc1c2ccc(C(=O)NCCc3cccs3)cc2nn1CC` gave FLuc counter 23.9µM, NPC1 promoter act inconclusive, Rab9 promoter act 3.55µM, ELG1 genotox inconclusive and SMN2 splice up 14.1µM.
For Cc1nn(CCOc2ccccc2)c(=O)n1-c1c(F)cccc1F the results were FLuc counter 24µM, NPC1 promoter act 2.8µM, Rab9 promoter act 4µM, ELG1 genotox inconclusive and SMN2 splice up 13µM.
For COC(=O)c1ccc(OC(=O)c2ccccn2)cc1 the results were FLuc counter 11µM, NPC1 promoter act inactive, Rab9 promoter act inactive, ELG1 genotox inactive and SMN2 splice up inactive.
`Cc1ccnc(N(C(=O)Nc2ccccc2)C2=NCC(C)(C)S2)c1` gave FLuc counter 19µM, NPC1 promoter act 2.5µM, Rab9 promoter act inconclusive and ELG1 genotox inconclusive.
For Cc1cc(-c2nc(-c3ccncc3)no2)ccc1[N+](=O)[O-] the results were FLuc counter 4.8µM, NPC1 promoter act 2.2µM, Rab9 promoter act 4µM and ELG1 genotox inconclusive.
For c1ccc(SCc2nc3ccccc3s2)nc1 the results were FLuc counter 4.8µM, NPC1 promoter act 3.5µM, Rab9 promoter act 1.3µM and ELG1 genotox inconclusive.
`Cc1ccc(N=Nc2c(N)n[nH]c2N)cc1` gave FLuc counter 15µM, NPC1 promoter act inconclusive, Rab9 promoter act inactive and ELG1 genotox inconclusive.
For Cc1ccc2cccc(NC(=O)c3ccc(-c4cc(Cl)ccc4Cl)o3)c2n1 the results were FLuc counter inactive and SMN2 splice up inactive.
For O=Cc1c(OCc2ccccc2)ccc2ccccc12 the results were FLuc counter 12µM, NPC1 promoter act inconclusive, Rab9 promoter act inconclusive, ELG1 genotox inconclusive and SMN2 splice up 14µM.
O=C(O)c1ccccc1C(=O)Nc1ccc(Oc2cccc3ccccc23)cc1 was read as FLuc counter 24µM, NPC1 promoter act inactive, Rab9 promoter act inactive, ELG1 genotox inactive and SMN2 splice up inactive.
`COc1ccc(-n2nc(C(=O)NCC(=O)N3CCC(C)CC3)c3ccccc3c2=O)cc1Cl` gave FLuc counter 1.9µM, NPC1 promoter act inactive, Rab9 promoter act inactive and ELG1 genotox inactive.
For CCN(CC)CCCCC1CCN(CC(=O)N2c3ccccc3C(=O)Nc3cccnc32)CC1 the results were SMN2 splice up inactive.
For Cc1ccc(-n2c(=O)c3ccc(C(=O)NCc4ccccc4Cl)cc3n(Cc3ccccc3F)c2=O)cc1 the results were FLuc counter inactive and SMN2 splice up inactive.
For Cc1ccc(C)c(Cn2c(=O)n(CCCCC(=O)NCc3ccc4c(c3)OCO4)c(=O)c3ccccc32)c1 the results were FLuc counter inactive and SMN2 splice up inactive.
O=C(/C=C/c1c(F)cccc1Cl)c1ccc(O)cc1 was read as FLuc counter 10.7µM, NPC1 promoter act inactive, Rab9 promoter act inactive and ELG1 genotox inactive.
Screening CCCCCSc1ncnc2c1sc1nc(N3CCOCC3)c3c(c12)CCCC3 returned FLuc counter inactive and SMN2 splice up inactive.
`Cc1ccc(NC(=O)CSc2n[nH]c(-c3ccncc3)n2)cc1` gave FLuc counter inconclusive, NPC1 promoter act inactive, Rab9 promoter act inactive, ELG1 genotox inactive and SMN2 splice up inactive.
`CSc1ccc(C2c3[nH]c4ccccc4c3CCN2C(=O)c2ccnn2C)cc1` (stereo not given) gave FLuc counter 10.7µM, NPC1 promoter act inactive, Rab9 promoter act 3.55µM and ELG1 genotox inactive.
CCCCN(C)CCNC(=O)c1cc2cc3ccc(OC)cc3nc2o1 was read as FLuc counter inactive, NPC1 promoter act inactive, Rab9 promoter act inactive and ELG1 genotox inactive.
Screening CCc1ccccc1NC(=O)CCS(=O)(=O)c1cccc2nonc12 returned FLuc counter inactive and SMN2 splice up inactive.
Screening COCCC1CCCCN1C(=O)c1ccc2nc(Cc3ccccc3F)oc2c1 (stereo not given) returned FLuc counter 8.5µM, NPC1 promoter act 1.8µM, Rab9 promoter act 2.8µM and ELG1 genotox 10µM.
CC(C)(C)OC(=O)NCCCCC1=CC2=CC(=O)C(C)(OC(=O)CCc3ccccc3)C(=O)C2=CO1 (stereo not given) was read as SMN2 splice up inactive.
Screening CNc1ccc(/C=C/C(=O)c2ccc(C)cc2)cc1[N+](=O)[O-] returned FLuc counter inconclusive, NPC1 promoter act inactive, Rab9 promoter act inactive, ELG1 genotox inconclusive and SMN2 splice up inactive.
CN(C)S(=O)(=O)c1cccc(NC(=S)N/N=C/c2ccc(O)c(O)c2O)c1 was read as FLuc counter 13µM, NPC1 promoter act inactive, Rab9 promoter act inactive and ELG1 genotox inactive.
CN1CCN(CCCOc2ccc(-c3ccccc3)cc2)CC1 was read as FLuc counter 19µM, NPC1 promoter act 2.8µM, Rab9 promoter act inconclusive and ELG1 genotox inconclusive.
`CCCn1c(-c2ccc(F)cc2)nc2c(NCCCN3CCOCC3)nc(C)nc21` gave SMN2 splice up inactive.

Assay outcomes: PubChem BioAssay, National Center for Advancing Translational Sciences (NCATS)
